Experimental data as given in PubChem BioAssay (NCI).
Several values for one entry are separate records, joined by “and”; a condition that tells them apart may be missing. Equal values may be shown once. About 79,000 compounds went through this panel and 15% of them were active in at least one assay; those are over-represented in the sample as a whole. Where a structure was tested more than once in an assay, its records may differ in their call. Activity calls are given as the source filed them. Rule as the data show it: active = growth inhibition above about 70%; inactive = the rest.

Columns and labels:
[1] = NCI Yeast Anticancer Drug Screen. Data for the rad50 strain (AID 155);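 also: 0% = growth of vehicle-only cultures of the same strain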; conditions: S. cerevisiae rad50 strain growth inhibition, stronger effect = higher value
Procedure, shortened: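 DNA repair mutant yeast, compound exposure, growth read-out; inhibition is taken relative to vehicle.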

[2] = NCI Yeast Anticancer Drug Screen. Data for the sgs1 mgt1 strain (AID 161);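 also: 0% = growth of cultures given vehicle only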; conditions: S. cerevisiae sgs1 mgt1 strain, stronger effect = higher value
Procedure, shortened: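 Percent growth inhibition was derived by comparing compound-exposed mutant yeast with vehicle-exposed cultures. The strain carries alterations in DNA damage repair.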

[3] = NCI Yeast Anticancer Drug Screen. Data for the cln2 rad14 strain (AID 165);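 also: 0% = growth equal to vehicle treated cultures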; conditions: S. cerevisiae cln2 rad14 strain, stronger effect = higher value
Procedure, shortened: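 Relative to vehicle controls, growth inhibition of compound-treated cln2 rad14 yeast was recorded.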

[4] = NCI Yeast Anticancer Drug Screen. Data for the bub3 strain (AID 167); conditions: S. cerevisiae bub3 mutant strain, stronger effect = higher value
Procedure, shortened: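 In this screen, a yeast mutant lacking normal mitotic checkpoint function is challenged with compound. Relative growth versus vehicle gives the inhibition value.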

[5] = NCI Yeast Anticancer Drug Screen. Data for the mlh1 rad18 strain (AID 175); conditions: S. cerevisiae mlh1 rad18 strain growth inhibition, stronger effect = higher value
Procedure, shortened: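 Test agents were incubated with a yeast strain of defined genotype (DNA damage repair defect). Inhibition of growth was derived by comparison with vehicle-exposed cultures.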

[6] = NCI Yeast Anticancer Drug Screen. Data for the mec2-1 strain (AID 157); conditions: S. cerevisiae mec2-1 strain, stronger effect = higher value
Procedure, shortened: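 Readout is yeast growth inhibition, normalised to vehicle-treated controls, in the mec2-1 strain exposed to compound.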

[7] = at 5.0 µM (retest, dose inferred, filed as 0.5)
[8] = at 50.0 µM (retest, dose inferred, filed as 5.0)

SMILES	growth inhibition [1, 7]	growth inhibition [1, 8]	growth inhibition ([1]; at 50.0 µM)	growth inhibition [2, 7]	growth inhibition [2, 8]	growth inhibition ([2]; at 50.0 µM)	growth inhibition [3, 7]	growth inhibition [3, 8]	growth inhibition ([3]; at 50.0 µM)	growth inhibition [4, 7]	growth inhibition [4, 8]	growth inhibition ([4]; at 50.0 µM)	growth inhibition [5, 7]	growth inhibition [5, 8]	growth inhibition ([5]; at 50.0 µM)	growth inhibition [6, 7]	growth inhibition [6, 8]	growth inhibition ([6]; at 50.0 µM)
CCN(CC)CCNc1n[n+]([O-])c2cc([N+](=O)[O-])ccc2[n+]1[O-]	31% (inactive)	88% (active)	80.5% (active) and 79% (active)	16% (inactive)	76% (active)	73.5% (active) and 71% (active)	32% (inactive)	63% (inactive)	48% (inactive) and 41% (inactive)	-7% (inactive)	67% (inactive)	43.7% (inactive) and 45.1% (inactive)	24% (inactive)	85% (active)	79.3% (active) and 80.5% (active)			
CCC(C)(C)c1cc(O)c(C(C)(C)CC)cc1O	10% (inactive)	88% (active)	0.35% (inactive) and 93.2% (active)	-3% (inactive)	91% (active)	11.3% (inactive) and 88% (active)	18% (inactive)	84% (active)	-15.2% (inactive) and 84.8% (active)	23% (inactive)	91% (active)	20.2% (inactive) and 92.3% (active)	10% (inactive)	81% (active)	9.45% (inactive) and 91.8% (active)			
CC(O)CN1CCN(CC(C)O)CC1.[I][Pt+2][I] (stereo not drawn)	-5% (inactive)	27% (inactive)	59.7% (inactive)	-1% (inactive)	16% (inactive)	78.9% (active)	2% (inactive)	7% (inactive)	17.9% (inactive)	-1% (inactive)	2% (inactive)	-2% (inactive)	-2% (inactive)	16% (inactive)	92.7% (active)			
CC(C)=CCC(O)C1=CC(=O)c2c(O)ccc(O)c2C1=O (stereo not drawn)	44% (inactive)	59% (inactive)	9.15% (inactive) and 87.9% (active) and 4.05% (inactive)	43% (inactive)	92% (active)	12.4% (inactive) and 91.5% (active) and 30.6% (inactive)				62% (inactive)	87% (active)	22.6% (inactive) and 88% (active) and 36.5% (inactive)	43% (inactive)	60% (inactive)	26.6% (inactive) and 85.2% (active) and 9.65% (inactive)	46% (inactive)	66% (inactive)	15.9% (inactive) and 90.7% (active) and 54.8% (inactive)
COc1nc2nc(C(O)C(O)CO)cnc2c(=O)n1C (stereo not drawn)			-5.55% (inactive) [middle of 4 runs]			-5.2% (inactive) [middle of 4 runs]						7.15% (inactive) [middle of 4 runs]						-6.55% (inactive) [middle of 4 runs]
O=[N+]([O-])c1ccc2ccccc2c1O	2% (inactive)	94% (active)	96.7% (active)	5% (inactive)	97% (active)	95.7% (active)				-3% (inactive)	93% (active)	95.5% (active)	3% (inactive)	97% (active)	98.5% (active)	8% (inactive)	97% (active)	97.7% (active)
COc1cccc2c1C(=O)c1c(O)c3c(c(O)c1C2=O)C[C@@](O)(C(C)=O)C[C@@H]3OC1CC(N)C(O)C(C)O1 (stereo partly drawn)	32% (inactive)	91% (active)		8% (inactive)	93% (active)		23% (inactive)	85% (active)		7% (inactive)	93% (active)		7% (inactive)	88% (active)		-11% (inactive)	90% (active)	
CS(=O)(=O)OC1CC(n2ccc(=O)[nH]c2=O)OC1COC(c1ccccc1)(c1ccccc1)c1ccccc1 (stereo not drawn)	-14% (inactive)	95% (active)	14.9% (inactive) and 97% (active)	-17% (inactive)	54% (inactive)	11.3% (inactive) and 50.5% (inactive)				-3% (inactive)	86% (active)	7.25% (inactive) and 97.8% (active)	0% (inactive)	97% (active)	5.6% (inactive) and 97% (active)	-4% (inactive)	95% (active)	-4.6% (inactive) and 97% (active)
CCN(CC)c1ccc(C(=C2C=CC(=[N+](CC)CC)C=C2)c2ccc(N(CC)CC)cc2)cc1	97% (active)	91% (active)	67.5% (inactive)	98% (active)	92% (active)	77.5% (active)	97% (active)	91% (active)	76% (active)	98% (active)	90% (active)	74.6% (active)	97% (active)	90% (active)				
NC(CC(=O)O)C(=O)O (stereo not drawn)	-2% (inactive)	2% (inactive)	-21.4% (inactive) and 99.3% (active) and 3.3% (inactive)	-3% (inactive)	0% (inactive)	-30.9% (inactive) and 98% (active) and -5.9% (inactive)	4% (inactive)	-7% (inactive)	-7.75% (inactive) and 99.3% (active) and 16.6% (inactive)	5% (inactive)	0% (inactive)	-10.1% (inactive) and 99.6% (active) and -3.75% (inactive)	-3% (inactive)	4% (inactive)	-14.1% (inactive) and 99.5% (active) and 21.2% (inactive)			
COc1cc2c(cc1O)CC[n+]1cc3c(OC)c(OC)ccc3cc1-2			-56% (inactive) and 3.1% (inactive) and -3% (inactive)			-20.8% (inactive) and 0.8% (inactive) and 20.3% (inactive)			9.65% (inactive) and 5.15% (inactive) and -13.2% (inactive)			-15.4% (inactive) and -3.15% (inactive) and 15.6% (inactive)			-11.1% (inactive) and -69.1% (inactive) and 0% (inactive)			-20% (inactive) and -15.3% (inactive) and 0.25% (inactive)
OC1C(O)C(O)C(O)C(O)C1O (stereo not drawn)												0.4% (inactive) [middle of 5 runs]			4.3% (inactive) [middle of 5 runs]			
O=C(O)CCN1c2ccccc2Sc2ccccc21	1% (inactive) and -19% (inactive)	31% (inactive) and 27% (inactive)	35% (inactive) and 69.4% (inactive)	-5% (inactive) and -16% (inactive)	46% (inactive) and 41% (inactive)	27.9% (inactive) and 69.6% (inactive)	-8% (inactive) and 13% (inactive)	58% (inactive) and 52% (inactive)	84.3% (active) and 54.4% (inactive)	-15% (inactive) and -16% (inactive)	51% (inactive) and 48% (inactive)	64.9% (inactive) and 39.2% (inactive)	-7% (inactive) and -39% (inactive)	56% (inactive) and 35% (inactive)	42.5% (inactive) and 54.9% (inactive)			
